Data taken from PubChem BioAssay.
Where “and” joins values, the source holds several entries; their conditions need not be identical. Equal values may be shown once. Calls of active or inactive are those of the source.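 Rule for the calls, unless noted: active = at least 20% inhibition of 6-phosphogluconate dehydrogenase activity; inactive = the rest.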

Assays:
[1] = EMT-state selective cytotoxicity in co-culture – imaging, PC-3E GFP, TEM4-18 mCherry, primary screen (AID 1345086;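 active = compounds killing one labelled cell type while sparing the other, by normalised counts and ratio limits, not self-fluorescent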;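 for all read-outs here: cells exposed to compound for 72 h before imaging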;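 for red/green cell ratio (normalised): normalised mesenchymal count divided by normalised epithelial count so high means epithelial killing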); details: PC-3E GFP / TEM4-18 mCherry co-culture, imaging cell counts, at 1 µM; for red/green cell ratio (normalised): actives lie on both sides
[2] = MELAS cybrid and Rieske KO viability enhancers – cell-based, MELAS cybrids, Rieske KO mouse fibroblasts, CellTiter-Glo, primary screen (AID 1508586;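 active = mean z-score across replicates of 1.96 or higher in either the MELAS or the Rieske mutant cell line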;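 note: z relative to plate mean and SD of compound and empty wells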); details: low glucose
[3] = target: 6-phosphogluconate dehydrogenase, decarboxylating (Homo sapiens) (UniProt P52209); assay: inhibition of human phosphogluconate dehydrogenase – biochemical, recombinant enzyme, NADPH absorbance, primary screen (AID 1159550); details: recombinant 6PGD, NADPH absorbance 341 nm; at 10 µM; stronger effect = higher value
[4] = target: NAD(+) hydrolase SARM1 (Homo sapiens) (UniProt Q6SZW1); assay: blocking NAD cleavage by SARM1 SAM-TIR – cell lysate, NAD-Glo luminescence (AID 1508614;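 active = compound whose remaining NAD level is above about 45 nM, limit read from the data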;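 note: higher remaining NAD means stronger inhibition of SARM1 NADase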); details: SAM-TIR HEK293T lysate NADase, at 1 µM, stronger effect = higher value
[5] = galactose survival enhancers in mitochondrial complex I cybrids – cell-based, galactose medium, ATP luminescence, primary screen (AID 1645843;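 active = z-score of at least 1.8 in each of two replicates, scored against plate mean and spread of sample wells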;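 note: positive z means more ATP and so rescue of galactose-driven cybrid death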); details: complex I mutant cybrid cells, 72 h, stronger effect = higher value
[6] = P. berghei load reduction in hepatocytes – cell-based, HepG2, luciferase luminescence, HepG2 viability, primary screen (AID 624349; in the data active = parasite load remaining mostly below about 12%, no sharp cut-off; inactive = mostly above about 10%;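 note: 100% = mean of DMSO negative control wells on the same plate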); details: P. berghei liver stage in HepG2, luciferase luminescence, concentration not given here; parasite load remaining: stronger effect = lower value; viability: measured here: HepG2 viability without parasites
[7] = viability loss with induced miR-34 in A549 – imaging, A549 dox-inducible miR-34, nuclei and caspase counts, primary screen (AID 1347080;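 active = compounds whose cell count with miR-34 switched on is under 0.7 times the count with it off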); details: A549 miR-34 inducible, Hoechst nuclei count, 48 h
[8] = compounds altering circadian rhythm period length – cell-based, LOPAC library, luminescence reporter (AID 2774; call rule not given here;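 note: values are relative to mean of DMSO wells on each plate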); details: circadian reporter cells, at 7 µM, actives lie on both sides
[9] = tested on: Hepatitis C virus NS3 helicase; assay: blockers of NS3h binding to ssDNA – biochemical, fluorescence polarization, LOPAC1280 library, primary screen (AID 687035; in the data active = inhibition above about 37%); details: Purified HCV NS3 helicase, Cy5-dT15 ssDNA binding fluorescence polarization; stronger effect = higher value; concentration not given here
[10] = compounds altering Cy5-DNA-NS3h complex signal – biochemical, LOPAC1280, artefact control for HCV NS3 helicase inhibitor project (AID 687037; call rule not given here); details: Cy5-DNA-NS3h complex fluorescence interference counterscreen
[11] = tested on: Aerobactin synthetase IucA (Klebsiella pneumoniae, hypervirulent); assay: biochemical IucA inhibition screen of LOPAC library by absorbance (AID 1346212; call rule not given here;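 note: 100% = no compound wells and 0% = no enzyme wells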); details: IucA enzyme assay, absorbance (OD) readout; stronger effect = lower value;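 tested at 8 µM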
[12] = compounds altering viability of human ES cells (AID 493140; call rule not given here;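 note: cells exposed to compounds for four days before counting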); details: human embryonic stem cell survival screen; stronger effect = higher value
[13] = measured here: epithelial PC-3E GFP cell survival
[14] = measured here: mesenchymal TEM4-18 mCherry cell survival
[15] = MELAS cybrid survival, CellTiter-Glo 48 h, stronger effect = higher value
[16] = Rieske KO mouse fibroblast survival, CellTiter-Glo 72 h
[17] = measured here: relative caspase fold change +Dox/-Dox
[18] = measured here: total cells with miR-34 induction, stronger effect = lower value
[19] = measured here: total cells without miR-34 induction

Chain of 6-phosphogluconate dehydrogenase, decarboxylating (Homo sapiens) (P52209 whole entry, looked up): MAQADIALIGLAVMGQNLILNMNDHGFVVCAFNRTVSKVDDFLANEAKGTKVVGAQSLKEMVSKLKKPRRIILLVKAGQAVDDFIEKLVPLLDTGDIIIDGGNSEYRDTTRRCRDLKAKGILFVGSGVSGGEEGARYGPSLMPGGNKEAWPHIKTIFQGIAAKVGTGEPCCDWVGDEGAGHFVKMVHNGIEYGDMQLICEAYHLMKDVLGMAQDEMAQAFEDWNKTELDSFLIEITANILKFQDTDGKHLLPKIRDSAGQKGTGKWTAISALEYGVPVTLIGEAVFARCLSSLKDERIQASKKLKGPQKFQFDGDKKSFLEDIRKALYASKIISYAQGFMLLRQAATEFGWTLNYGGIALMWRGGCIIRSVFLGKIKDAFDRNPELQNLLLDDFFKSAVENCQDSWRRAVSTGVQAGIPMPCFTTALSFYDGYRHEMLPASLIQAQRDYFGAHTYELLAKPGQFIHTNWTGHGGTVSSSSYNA
Chain of NAD(+) hydrolase SARM1 (Homo sapiens) (Q6SZW1 whole entry, looked up): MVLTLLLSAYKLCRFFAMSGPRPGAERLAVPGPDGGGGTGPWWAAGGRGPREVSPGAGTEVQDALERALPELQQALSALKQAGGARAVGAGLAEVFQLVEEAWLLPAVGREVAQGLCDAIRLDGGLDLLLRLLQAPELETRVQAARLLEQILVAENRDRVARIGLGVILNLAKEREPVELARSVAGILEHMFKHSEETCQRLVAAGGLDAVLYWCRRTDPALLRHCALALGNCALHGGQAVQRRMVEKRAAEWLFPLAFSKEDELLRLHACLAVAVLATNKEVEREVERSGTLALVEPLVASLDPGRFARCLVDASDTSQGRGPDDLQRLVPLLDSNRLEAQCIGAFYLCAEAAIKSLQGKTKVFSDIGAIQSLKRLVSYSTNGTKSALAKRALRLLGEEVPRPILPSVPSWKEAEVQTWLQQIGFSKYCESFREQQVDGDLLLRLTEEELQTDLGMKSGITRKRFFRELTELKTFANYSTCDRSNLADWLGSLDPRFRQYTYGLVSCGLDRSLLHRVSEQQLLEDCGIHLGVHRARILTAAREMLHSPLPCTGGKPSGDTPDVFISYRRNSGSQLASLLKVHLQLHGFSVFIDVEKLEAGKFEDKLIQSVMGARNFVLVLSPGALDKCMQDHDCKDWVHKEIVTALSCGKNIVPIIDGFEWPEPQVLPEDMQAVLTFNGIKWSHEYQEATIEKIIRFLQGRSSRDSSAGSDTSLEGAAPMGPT

## COP(=S)(OC)Oc1ccc(Sc2ccc(OP(=S)(OC)OC)cc2)cc1
[1]
  red/green cell ratio (normalised): 0.91 (inactive)
[1]; [13]
  normalised cell number: 1.08
[1]; [14]
  normalised cell number: 0.98

## c1ccc2c(c1)Sc1ccccc1N2CC1CN2CCC1CC2 (configuration not stated)
[2]; [15]
  z-score: -0.772 (inactive)
[2]; [16]
  z-score: -0.213

## Clc1ccc(COC(Cn2ccnc2)c2ccc(Cl)cc2Cl)c(Cl)c1 (configuration not stated)
[3]
  inhibition: -24.1% (inactive)
[1]
  red/green cell ratio (normalised): 1.04 (inactive)
[1]; [13]
  normalised cell number: 0.94
[1]; [14]
  normalised cell number: 0.97
[4]
  remaining NAD: 10 nM (inactive)
[5]
  z-score: -1.52 (inactive) and -2.01 (inactive)

## ClC1=C(Cl)C2(Cl)C3C(Cl)C(Cl)CC3C1(Cl)C2(Cl)Cl (configuration not stated)
[3]
  inhibition: -19% (inactive)

## C=C1[C@@H]2CC[C@H]3[C@]4(C)C[C@H](O[C@@H]5O[C@H](CO)[C@@H](OS(=O)(=O)O)[C@H](OS(=O)(=O)O)[C@H]5OC(=O)CC(C)C)C[C@@H](C(=O)O)[C@H]4CC[C@]3(C2)[C@H]1O
[3]
  inhibition: 5.29% (inactive)

## CC[C@H]1CN2CC[C@H]1C[C@@H]2[C@@H](O)c1ccnc2ccc(OC)cc12
[3]
  inhibition: 5.31% (inactive)
[4]
  remaining NAD: 10 nM (inactive)

## CCOCN(C(=O)CCl)c1c(C)cccc1CC
[3]
  inhibition: 4.9% (inactive)

## FC(F)(F)c1cccc(N2CCNCC2)c1
[6]
  parasite load remaining: 134% (inactive)
  viability: 71.2%
[3]
  inhibition: 7.13% (inactive)
[7]; stronger effect = lower value
  fold change: 0.923 (inactive)
[7]; [17]
  fold change: 1.38
[7]; [18]
  cell count: 9590
[7]; [19]
  cell count: 10400
[5]
  z-score: 0.73 (inactive)

## c1ccc2c3c([nH]c2c1)CNCC3
[6]
  parasite load remaining: 59.9% (inactive)
  viability: 85.2%
[3]
  inhibition: -0.853% (inactive)
[7]; stronger effect = lower value
  fold change: 0.984 (inactive)
[7]; [17]
  fold change: 1.28
[7]; [18]
  cell count: 7470
[7]; [19]
  cell count: 7600
[5]
  z-score: -0.425 (inactive)

## C=C[C@H]1CN2CC[C@H]1C[C@H]2[C@H](O)c1ccnc2ccccc12
[6]
  parasite load remaining: 56.2% (inactive) and 85.6% (inactive) and 31.1% (inactive)
  viability: 103% and 68.9% and 98.9%
[3]
  inhibition: 5.53% (inactive)
[1]
  red/green cell ratio (normalised): 1.04 (inactive)
[1]; [13]
  normalised cell number: 1.08
[1]; [14]
  normalised cell number: 1.12
[7]; stronger effect = lower value
  fold change: 0.86 (inactive) and 0.872 (inactive)
[7]; [17]
  fold change: 1.26 and 3.36
[7]; [18]
  cell count: 9250 and 11500
[7]; [19]
  cell count: 10800 and 13200
[4]
  remaining NAD: 10 nM (inactive)

## COc1ccc2[nH]cc(CCN)c2c1
[8]
  period change: -0.125 h (inactive)
[6]
  parasite load remaining: 58.9% (inactive)
  viability: 68.9%
[9]
  inhibition: -2% (inactive)
[10]
  fluorescence ratio (interference): 1 (inactive)
[3]
  inhibition: 0.367% (inactive)
[1]
  red/green cell ratio (normalised): 0.84 (inactive)
[1]; [13]
  normalised cell number: 1.18
[1]; [14]
  normalised cell number: 0.99
[11]
  remaining activity: 109% (inactive)
[7]; stronger effect = lower value
  fold change: 1.03 (inactive) and 0.901 (inactive)
[7]; [17]
  fold change: 1.64 and 1.2
[7]; [18]
  cell count: 10600 and 8900
[7]; [19]
  cell count: 10300 and 9880
[5]
  z-score: 0.225 (inactive) and 0.515 (inactive)

## CCCCCCCCCc1ccc(O)cc1
[3]
  inhibition: 10.5% (inactive)
[1]
  red/green cell ratio (normalised): 0.85 (inactive)
[1]; [13]
  normalised cell number: 1.34
[1]; [14]
  normalised cell number: 1.14

## c1ccc2c(c1)cc1ccc3cccc4ccc2c1c34
[3]
  inhibition: 5.92% (inactive)
[1]
  red/green cell ratio (normalised): 0.86 (inactive)
[1]; [13]
  normalised cell number: 1.22
[1]; [14]
  normalised cell number: 1.05

## NC(=O)CS(=O)C(c1ccccc1)c1ccccc1 (configuration not stated)
[6]
  parasite load remaining: 153% (inactive) and 44.2% (inactive) and 93% (inactive)
  viability: 83% and 104% and 71.7%
[3]
  inhibition: -7.07% (inactive)
[1]
  red/green cell ratio (normalised): 1.19 (inactive)
[1]; [13]
  normalised cell number: 1.04
[1]; [14]
  normalised cell number: 1.24
[7]; stronger effect = lower value
  fold change: 0.912 (inactive) and 0.928 (inactive) and 0.913 (inactive)
[7]; [17]
  fold change: 0.934 and 0.471 and 9.69
[7]; [18]
  cell count: 8970 and 9060 and 12100
[7]; [19]
  cell count: 9830 and 9770 and 13200
[2]; [15]
  z-score: 0.264 (inactive)
[2]; [16]
  z-score: 0.0685
[4]
  remaining NAD: 10 nM (inactive)
[5]
  z-score: 0.66 (inactive)

## CCc1cccc(C)c1N(C(=O)CCl)C(C)COC (configuration not stated)
[3]
  inhibition: 3.27% (inactive)

## COc1cc2c(cc1OC)-c1c(oc3c4c(ccc3c1=O)OC(C(C)C)C4)CO2 (configuration not stated)
[3]
  inhibition: -6.79% (inactive)
[1]; counts scaled to control wells, 1 = unselective
  red/green cell ratio (normalised): 0.93 (inactive)
[1]; [13]
  normalised cell number: 0.99
[1]; [14]
  normalised cell number: 0.92

## CC[C@@]1(O)C(=O)OCc2c1cc1n(c2=O)Cc2cc3ccccc3nc2-1
[8]
  period change: -0.48 h (inactive)
[12]
  survival: 0.833 (inactive)
[9]
  inhibition: 0% (inactive)
[10]
  fluorescence ratio (interference): 1 (inactive)
[3]
  inhibition: 3.3% (inactive)
[1]
  red/green cell ratio (normalised): 1.07 (inactive)
[1]; [13]
  normalised cell number: 0.28
[1]; [14]
  normalised cell number: 0.3
[11]
  remaining activity: 90% (inactive)
[2]; [15]
  z-score: -0.725 (inactive) and -0.263 (inactive) and -1.18 (inactive)
[2]; [16]
  z-score: 0.467 and -0.232 and -0.237
[5]
  z-score: -0.96 (inactive) and -0.91 (inactive) and -2.17 (inactive)
